Rows were chosen to be rich in hits. Some 3.8% of all compounds tested hit in one or more screens of this group.
VDR inh = Inhibitors of the vitamin D receptor (VDR): qHTS; Vitamin D3 receptor (Homo sapiens), P11473; VDR-SRC2-3 peptide fluorescence polarization, 2 h; Potency, µM, inactives show max response, negative = inhibition, usual class: inhibitors; 0.93% of 400,000 active; AID 504847, 2011
Target sequence (P11473 whole entry, looked up): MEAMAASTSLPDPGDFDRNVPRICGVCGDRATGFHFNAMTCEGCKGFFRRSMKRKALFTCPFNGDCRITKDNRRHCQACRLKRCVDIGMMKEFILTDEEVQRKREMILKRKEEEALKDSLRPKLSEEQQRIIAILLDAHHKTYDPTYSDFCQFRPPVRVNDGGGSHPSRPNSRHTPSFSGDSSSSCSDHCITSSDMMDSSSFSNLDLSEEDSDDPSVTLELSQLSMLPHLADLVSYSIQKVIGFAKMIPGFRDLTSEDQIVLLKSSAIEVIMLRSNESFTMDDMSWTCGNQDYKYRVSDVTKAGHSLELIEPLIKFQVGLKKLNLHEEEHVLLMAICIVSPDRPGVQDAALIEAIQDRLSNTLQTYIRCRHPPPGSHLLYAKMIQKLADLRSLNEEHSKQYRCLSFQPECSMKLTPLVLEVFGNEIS
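Signal is fluorescence polarization, reporting how far test compounds block the interaction of VDR with the SRC2-3 coregulator peptide after a 2 h room-temperature incubation.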
GLS inhibitor = qHTS for Inhibitors of Glutaminase (GLS); Potency, µM (titrated, usually from 45.5 µM), inactives show at the highest dose activity change, negative = inhibition, most hits filed as inhibitors; GLS enzymatic activity, qHTS titration; Glutaminase kidney isoform, mitochondrial (Homo sapiens), O94925; AID 624170, 2012; 0.21% of 410,000 active
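Assay buffer: 45 mM KH2PO4 pH 8.2, 0.02% Tween-20. hKGA acts on L-glutamine (1 mM solution added); product glutamate is reported by an oxidase/peroxidase Amplex Red coupling, with fluorescence taken at baseline and 30 min.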
TrxR1 substrate = qHTS Assay for Substrates of Mammalian Selenoprotein Thioredoxin Reductase 1 (TrxR1): qHTS; Thioredoxin reductase 1, cytoplasmic (Rattus norvegicus), O89049; purified TrxR1 substrate turnover, NADPH consumption readout; Potency, µM (series often up to 114 µM), for inactives: top-dose activity change, negative = substrate turnover; 0.01% of 390,000 active; AID 588456, 2011; also: nearly all actives have a fitted effect of over 50% in size
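Rat TrxR1, dispensed at 90 nM, was prereduced with 400 uM NADPH (final) for 5 min at ~22 deg C, then incubated with compound 15 min before 400 uM selenite. A first-read NADPH fluorescence drop versus no-compound background flagged substrates.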
TrxR1 inh = qHTS Assay for Inhibitors of Mammalian Selenoprotein Thioredoxin Reductase 1 (TrxR1): qHTS; Thioredoxin reductase 1, cytoplasmic (Rattus norvegicus), O89049; recombinant rTrxR1, NADPH fluorescence consumption, selenite substrate; Potency, µM (highest dose often 114 µM), without a hit: at the highest dose activity change, negative = inhibition, hits mostly inhibitors; 1% of 390,000 active; also: nearly all actives have a fitted effect of over 65% in size
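Rat TrxR1 (90 nM in the dispensed reagent) was pre-reduced with 400 uM NADPH for 5 min at room temperature, then incubated with compound for 15 min. After 400 uM selenite was added, NADPH fluorescence (Ex 340/Em 450 nm) was followed for 8 min.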
KAT2A inh = qHTS Assay for Inhibitors of GCN5L2. Potency, µM (highest dose often 58.9 µM), for inactives: at the highest dose activity change, negative = inhibition, actives largely listed as inhibitors. 0.21% of 390,000 active. GCN5L2 HAT assay, ThioGlo1 CoA-SH fluorescence
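Compounds, pin-transferred from DMSO stocks, meet 20nM GCN5L2 for 15 min before the reaction begins with H3(1-25) peptide (75uM) and acetyl-CoA (70uM). Thiol-reactive ThioGlo1 reports CoA release over 20 min at room temperature.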
Sfp PPTase inh = qHTS Assay for Inhibitors of Bacillus subtilis Sfp phosphopantetheinyl transferase (PPTase); 3.5% of 310,000 active; Biochemical Sfp PPTase activity, qHTS; Potency, µM, without a hit: largest response in the series, negative = inhibition, hits mostly inhibitors; 4'-phosphopantetheinyl transferase ffp (Bacillus subtilis), Q9F4F7;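 also: the enzyme is Sfp with the accession as filed and its product quenches rhodamine fluorescence; 0% = enzyme reaction without inhibitor and -100% = no enzyme wells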
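Fluorescence-quenching assay with 15 nM Sfp, 5 uM rhodamine-CoA and 12.5 uM BHQ-2-labelled ybbR peptide in pH 7.6 Hepes/MgCl2 buffer. Enzyme was pre-incubated with compound for 15 min at room temperature. Rate was taken from the 30-min fluorescence change (525/598 nm).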
An asterisk follows results filed as active; ? = inconclusive; . = no result given; ! = not confirmed by another sample; [ ] = remark or other dose. Calls follow the shape of the dose curve; as a rule, active = well fitted curve in the direction sought with a large enough effect; inconclusive = small, poorly fitted or top-dose-only effect, or another doubt; inactive = no such curve, though single readings can be large; an effect the other way counts as inactive or inconclusive. Unless noted, % is scaled to controls: 0 for no effect and ±100 for the full control effect; potency is read from the fitted curve at half-maximal effect.

SMILES	VDR inh	GLS inhibitor	TrxR1 substrate	TrxR1 inh	KAT2A inh	Sfp PPTase inh
S=c1sc2c(Cl)ncnc2n1-c1ccccc1	-8.7%	7.2%	-3.6%	15.8µM*	-6.4%	5.0%
O=C(O)c1ccc(-n2cccn2)c([N+](=O)[O-])c1	2.3%	6.9%	-13.4%	56.2µM*	-5.0%	24.8%
CN1CCN(C(c2ccc(C(F)(F)F)cc2)c2cc(Cl)c3cccnc3c2O)CC1 (configuration not stated)	.	.	.	.	-7.1%	44.7µM*
O=C1/C(=C/c2ccc(F)cc2)SC(=S)N1Nc1ncc(C(F)(F)F)cc1Cl	?	4.6%	-3.1%	-11.6%	-2.6%	50.1µM*
O=C(CC(C(=O)O)n1ccnc1)c1ccc(Cl)cc1 (configuration not stated)	.	.	1.2%	1.78µM*	.	.
CC(=O)Nc1ccc(S(=O)(=O)NCC(=O)OCC(=O)NC(=O)C2CCCCC2)cc1	9.9%	4.7%	-1.7%	-3.6%	-2.4%	9.5%
CCOC(=O)C1CCN(c2cc3c(cc2NC(=O)c2ccc(F)cc2)n(C)c(=O)n3C)CC1	-2.5%	0.3%	2.9%	12.3%	-21.3%	-1.0%
CCN(CC)CC(=O)c1ccc(-c2ccccc2)cc1	39.8µM*	26.5%	10.2%	?	-7.6%	-54.2%
Cc1sc(NC(=O)CCl)c(C(=O)c2ccccc2)c1C	?	-20.2%	1.9%	?	-13.9%	22.4µM*
CCn1c(=O)c2ccccc2n2c(SCC(=O)N3CCc4ccccc4C3)nnc12	15.1%	10.7%	3.4%[57.1 µM]	6.8%[57.1 µM]	-3.6%	7.7%
NC(=O)COc1ccc(Nc2nnc(-c3ccc(O)cc3)c3ccccc23)cc1	-3.5%	7.94µM*	-1.5%	7.8%	-7.5%	2.6%
O=C(NCCN1C(=O)S/C(=C\c2cccnc2)C1=O)C1=NN(c2ccccc2)C(=O)CC1	28.2µM*	?	7.4%[57.1 µM]	24.8%[57.1 µM]	-6.9%	-20.6%
COc1ccc(NC(=O)CN(C)CC(=O)c2c(C)[nH]c3ccccc23)cc1	-7.9%	-1.1%	-0.1%	22.4µM*	-3.0%	.
C=CCn1c(SCC(=O)N2CCOCC2)nc2sc(C)c(C)c2c1=O	1.4%	-21.4%	-2.1%[57.1 µM]	-1.6%[57.1 µM]	0.7%	21.0%
O=C(NCCOc1ccc(Cl)cc1)c1cccc(S(=O)(=O)N2CCCC2)c1	2.5%	-4.0%	-16.5%	-10.3%	-1.1%	.
Cc1onc(-c2ccccc2Cl)c1C(=O)NC(=S)Nc1ccccc1C(N)=O	3.8%	14.1%	5.4%	-22.8%	2.8%	50.1µM*
CN(c1ccccc1)S(=O)(=O)CS(=O)(=O)N(C)c1ccccc1	-9.6%	11.7%	-13.0%	-13.4%	.	.
Cc1cccc(C(=O)Nc2nnc(-c3ccc(C(C)(C)C)cc3)s2)c1	?	-2.1%	-5.5%[57.1 µM]	-7.6%[57.1 µM]	?	2.3%
COc1ccc(C(=S)N2CCOCC2)cc1OC(=O)c1cc(OC)c(OC)c(OC)c1	?	?	-6.8%	3.8%	-12.6%	44.7µM*
CC(=O)Nc1ccc(/C=N/N2CCCCC2)cc1	-15.2%	5.5%	-10.9%	5.4%[57.1 µM]	-8.0%	-4.4%
COc1ccc2c(=O)c3c(=O)n(Cc4ccco4)c(C(C)C)nc3oc2c1	11.1%	-5.2%	1.3%	-31.4%	-11.0%	?
CCCCCC(CC)COC(=O)CC(C(=O)OCC(CC)CCCC)S(=O)(=O)O (configuration not stated)	.	.	.	.	.	-13.1%
Cn1c(=O)c2c(SCC(N)=O)nc(CC(C)(C)C)nc2n(C)c1=O	-8.5%	-4.4%	24.3%[57.1 µM]	29.7%[57.1 µM]	-1.6%	11.2%
Cn1c(Cc2ccccc2)nnc1SCC(=O)c1ccc(Br)s1	-27.9%	9.7%	-5.4%	-31.2%	-5.1%	20µM*
O=C(CCCCCCCCC(=O)N1CCCCC1)N1CCCCC1	-2.1%	-1.1%	4.1%[11.4 µM]	-0.4%[11.4 µM]	.	.
SMILES	VDR inh	GLS inhibitor	TrxR1 substrate	TrxR1 inh	KAT2A inh	Sfp PPTase inh
COc1ccc(NC(=O)c2oc3ccccc3c2NC(=O)c2cc3ccccc3o2)c(OC)c1	-2.6%	-10.9%	1.4%	11.8%	-0.1%	.
Cc1ccc2c(c1)sc[n+]2Cc1ccccc1	25.1µM*	24.7%	6.9%[57.1 µM]	?	-5.1%	25.1µM*
CCOC(=O)CC1=C(C(=O)OCC)C(c2ccc(OC)cc2OC)C(C#N)=C(N)O1 (configuration not stated)	-3.8%	3.0%	-8.4%	-27.4%	-11.4%	79.4µM*
Cc1ccc(NC(=S)c2ccc3ccccc3n2)c(C)c1	79.4µM*	?	-2.0%	-2.4%	-20.4%	22.4µM*
COc1ccc(C2=C(C)C(=O)N(Cc3ccc(C(=O)NCc4ccccc4C)cc3)S2(=O)=O)cc1	-1.2%	2.9%	253.7%[57.1 µM]	223.2%[57.1 µM]	-5.7%	.
COc1cccc(C2C(C(=O)/C=C/c3ccco3)=C(O)C(=O)N2CCN2CCOCC2)c1 (configuration not stated)	24.4%	-12.5%	-3.3%	10µM*	-4.3%	?
COc1cccc(-c2nc3c(C#N)c[nH]n3c2NC2CCC(C)CC2)c1 (configuration not stated)	2.7%	?	-2.3%	5.7%	-3.9%	.
O=[N+]([O-])c1ccc(S(=O)(=O)N2CCN(Cc3ccco3)CC2)cc1	5.9%	-15.2%	-1.0%	-13.5%	-5.9%	56.2µM*
Cc1c(OC(C)C(=O)NC(Cc2c[nH]c3ccc(O)cc23)C(=O)O)ccc2c1oc(=O)c1ccccc12 (configuration not stated)	-11.9%	?	15.5%	-2.6%	-19.1%	-27.1%
O=C(c1ccc(OCC2CCCO2)cc1)N1CCN(S(=O)(=O)c2cccc(F)c2)CC1 (configuration not stated)	-11.3%	-3.2%	-9.6%	-6.7%	3.0%	.
Cc1cc(CCN2CCC(=O)NC2=S)ccc1OC(C)C	-3.0%	-1.6%	3.2%	12.9%	2.2%	16.0%
O=C(c1cccs1)N1CCCc2cc(NS(=O)(=O)c3ccc(F)cc3)ccc21	5.8%	19.3%	4.0%[57.1 µM]	10.4%[57.1 µM]	-11.6%	.
Cc1c(Cl)cnc(NC(=O)COC(=O)C(NC(=O)c2ccco2)C(C)C)c1Cl (configuration not stated)	8.2%	-9.4%	1.4%	50.1µM*	-11.7%	-21.2%
N#Cc1c(N)oc(-c2ccco2)c1-c1ccco1	-8.1%	2.1%	-1.5%	?	-8.4%	31.6µM*
Nc1nc(N)c2c(n1)CN(Cc1ccc(Cl)cc1)C2	.	11.2µM*	.	.	.	.
Cn1cccc1CNC(=S)Nc1cc(F)cc(F)c1	-9.5%	-1.4%	-0.6%	7.4%	-6.6%	-9.6%
O=S(=O)(Nc1cccc(-c2ccc(N3CCCCCC3)nn2)c1)c1ccccc1Cl	-2.1%	0.9%	5.0%[57.1 µM]	24.1%[57.1 µM]	-25.5%	-2.9%
